Compound activity as filed in PubChem BioAssay.
KCNH2 3.1 block: inhibitors of human KCNH2 3.1 potassium channel isoform | activity change, % (tested at about 1.8 µM) | 0.95% of 340,000 active | U2OS KCNH2 3.1, thallium flux FluxOr; active compounds read low;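 active = maximum activity change below -70%; inconclusive = maximum activity change from -70% to -50%; inactive = maximum activity change above -50%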;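 also: thallium influx rate constant from kinetic fluorescence after stimulation buffer; % is scaled to controls: 0 for no effect and ±100 for the full control effect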
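Measured as rate of thallium-driven FluxOr signal in transduced U2OS cells carrying the 3.1 channel, read kinetically for 2 min upon stimulation; values are rate constants scaled to DMSO control wells.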
VDR inhibitor: inhibitors of human vitamin D receptor; P11473; VDR-SRC2-3 peptide fluorescence polarization, 2 h; Potency, µM, inactives show max response, negative = inhibition, usual class: inhibitors; 0.93% of 400,000 active; also: potency is read from the fitted curve at half-maximal effect; % is scaled to controls: 0 for no effect and ±100 for the full control effect
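Signal is fluorescence polarization, reporting how far test compounds block the interaction of VDR with the SRC2-3 coregulator peptide after a 2 h room-temperature incubation.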
MBNL1 CUG block: blocks human MBNL1 binding to CUG repeat RNA | TR-FRET MBNL1-His/biotin-(CUG)12 binding, 665/545 ratio | Potency, µM (doses to about 57.5 µM), for the others: top-dose activity change, negative = inhibition, most hits filed as inhibitors | 0.036% of 280,000 active; active = well fitted inhibition curve with a large enough effect in the signal ratio, with a control signal flat, not every such curve was filed as active; inconclusive = small, poorly fitted or top-dose-only effect, or effect the other way, or a change in a side signal; inactive = no such curve, though single readings can be large or run the other way; the % refers to the signal ratio; also: potency is read from the fitted curve at half-maximal effect; % is scaled to controls: 0 for no effect and ±100 for the full control effect
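TR-FRET between His-tagged MBNL1 and biotin-(CUG)12 RNA, detected with Tb anti-His antibody (0.055 ng/ul) and streptavidin-XL665 (5 nM), 60 min at room temperature. Compounds titrated 92 nM to 58 uM; 665/545 nm ratio normalized to buffer and complex controls.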
CBFb-RUNX1 inh: blocks binding between human CBF-beta and RUNX1; Q01196+Q13951; AlphaScreen CBFb-His/RUNX1-biotin binding, biochemical; AID 1477; 230,000 tested, under 10 active; Potency, µM (series often up to 59.8 µM), for inactives: top-dose activity, negative = inhibition, hits mostly inhibitors; also: % of control where 0% means no effect
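AlphaScreen binding: CBFb-His and RUNX1-biotin (30 nM each) preincubated 20 min, compound added for 15 min, then nickel and streptavidin beads for 90 min, all at room temperature. Disruption of the interaction by any mechanism counts as activity.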
hERG WT inh: inhibitors of human wildtype KCNH2 potassium channel | Q12809 | U2OS, BacMam KCNH2, thallium flux FluxOr; active compounds read low | activity change, % at 1.84 µM | 0.37% of 340,000 active;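 active = maximum activity change below -70%; inconclusive = maximum activity change between -70% and -50%; inactive = maximum activity change above -50%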; also: % is scaled to controls: 0 for no effect and ±100 for the full control effect
Target sequence (Q12809 whole entry, looked up): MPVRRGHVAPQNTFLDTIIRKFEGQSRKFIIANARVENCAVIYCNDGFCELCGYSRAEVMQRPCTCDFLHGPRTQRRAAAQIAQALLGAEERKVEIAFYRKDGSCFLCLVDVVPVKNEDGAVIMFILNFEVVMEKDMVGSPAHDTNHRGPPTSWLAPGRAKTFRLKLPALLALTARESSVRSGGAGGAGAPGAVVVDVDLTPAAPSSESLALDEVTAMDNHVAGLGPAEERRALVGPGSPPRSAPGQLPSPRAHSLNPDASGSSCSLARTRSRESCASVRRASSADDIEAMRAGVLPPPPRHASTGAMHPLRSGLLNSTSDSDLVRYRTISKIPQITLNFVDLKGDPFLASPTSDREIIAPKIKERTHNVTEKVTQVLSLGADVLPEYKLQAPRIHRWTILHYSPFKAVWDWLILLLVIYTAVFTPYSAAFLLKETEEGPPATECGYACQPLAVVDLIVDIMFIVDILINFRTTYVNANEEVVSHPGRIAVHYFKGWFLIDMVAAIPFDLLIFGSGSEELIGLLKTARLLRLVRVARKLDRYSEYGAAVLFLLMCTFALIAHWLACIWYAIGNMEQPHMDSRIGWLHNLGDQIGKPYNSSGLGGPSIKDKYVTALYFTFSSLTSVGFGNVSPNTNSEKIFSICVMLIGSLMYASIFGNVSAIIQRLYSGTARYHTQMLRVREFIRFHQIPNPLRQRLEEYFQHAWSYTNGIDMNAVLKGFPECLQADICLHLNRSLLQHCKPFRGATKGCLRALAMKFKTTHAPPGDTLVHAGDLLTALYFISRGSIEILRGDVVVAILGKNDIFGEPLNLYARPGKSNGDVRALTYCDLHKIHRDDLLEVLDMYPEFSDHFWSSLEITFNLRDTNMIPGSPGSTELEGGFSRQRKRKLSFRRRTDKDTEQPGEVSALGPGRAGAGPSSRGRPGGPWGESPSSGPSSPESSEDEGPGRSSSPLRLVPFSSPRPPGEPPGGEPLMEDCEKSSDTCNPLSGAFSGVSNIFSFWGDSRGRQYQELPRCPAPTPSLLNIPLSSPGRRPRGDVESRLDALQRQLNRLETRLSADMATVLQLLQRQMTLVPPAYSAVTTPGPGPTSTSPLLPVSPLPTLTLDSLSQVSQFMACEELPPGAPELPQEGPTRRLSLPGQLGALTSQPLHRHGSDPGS
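U2OS cells transduced with wild-type KCNH2 virus are loaded with FluxOr dye for 45 min, and thallium flux is measured in kinetic reads before and after stimulation buffer. Rate constants are normalized to DMSO controls.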
PLK1 PBD inh: blocks phosphopeptide binding to human PLK1 polo-box domain; P53350; Plk1 PBD binding of FITC phosphopeptide, fluorescence polarization; Potency, µM, without a hit: max response, negative = inhibition, most hits filed as inhibitors; 2.8% of 360,000 active; also: potency is read from the fitted curve at half-maximal effect; series mostly up to about 57 µM; % is scaled to controls: 0 for no effect and ±100 for the full control effect; nearly all actives have a fitted effect of over 65% in size
Starred values were filed as active, the others as inactive; ? = inconclusive; . = not tested or not shown; ! = a repeat was not active; [ ] = another dose, or the depositor's remark. Shown are actives, neighbours in structure and some others; about 3.8% of the full set was active somewhere. Unless noted, calls follow the shape of the dose curve; as a rule, active = well fitted curve in the direction sought with a large enough effect; inconclusive = small, poorly fitted or top-dose-only effect, or another doubt; inactive = no such curve, though single readings can be large; an effect the other way counts as inactive or inconclusive.

SMILES	KCNH2 3.1 block	VDR inhibitor	MBNL1 CUG block	CBFb-RUNX1 inh	hERG WT inh	PLK1 PBD inh
O=C(c1ccccc1)c1cn(CC(=O)N2CCOCC2)c2ccccc12	-4	-1%	-3%	4%	8	24µM*
Cc1[nH]n(-c2ccccc2)c(=O)c1C(c1cccc([N+](=O)[O-])c1O)c1c(C)[nH]n(-c2ccccc2)c1=O	-3	?	?	2%	-4	8.4µM*
CC(C)Oc1ccc(CNC(=O)Oc2ccccc2)cc1	8	-13%	-3%	.	-9	?
C=C(C)C#N	.	.	.	4%[21.7 µM]	.	.
c1ccc(N=NNc2ccccc2)cc1	.	.	.	-25%[21.7 µM]	.	.
Cc1ccc(N2C(=O)NC(=O)/C(=C\c3ccsc3)C2=O)cc1C	.	.	4%	-18%	.	.
COc1ccc(N2C(=O)NC(=O)/C(=C\c3cn(C)c4ccccc34)C2=O)cc1	14	-4%	18%	.	3	-1%
CCC(Oc1ccc(Cl)cc1)C(=O)OC1CC2CCC(C1)N2C (stereo unspecified)	.	0%	.	15%	.	.
CC(C)c1ccc(N2C(=O)NC(=O)/C(=C\c3cnc(-c4ccccc4)nc3)C2=O)cc1	3	-22%	15%	-6%	-2	21µM*
OC(COCc1ccc(Cl)cc1)CN1CC=C(c2ccccc2)CC1 (stereo unspecified)	-112*	7%	-2%	2%	?	-18%
COc1ccc(/C=C/C=C2C(=O)NC(=S)NC2=O)cc1	0	?	.	.	-3	0.53µM*
CC(C)C[C@H]1C(=O)N2CCCC2[C@]2(O)O[C@](NC(=O)[C@@H]3C=C4c5cccc6[nH]cc(c56)CC4N(C)C3)(C(C)C)C(=O)N12 (stereo partly specified)	2	-10%	?	?	1	-29%
C[C@@H]1CO1	.	-3%	.	20%	.	.
COC(=O)c1nc(-c2ccc3c(n2)C(=O)C(N)=C(OC)C3=O)c(N)c(-c2ccc(OC)c(OC)c2O)c1C	13	10µM*	?	-7%	3	-6%
C[C@]12CCC3C(CC[C@]4(O)C[C@@H](O)CC[C@]34C=O)[C@@]1(O)CC[C@@H]2C1=CC(=O)OC1 (stereo partly specified)	.	2%	.	15%[21.7 µM]	.	.
O=C(NC1CCCCCC1)c1ccc[nH]c1=S	-20	?	-22%	0%	17	-7%
CC(=O)CC(c1ccccc1[N+](=O)[O-])c1c(O)c2ccccc2oc1=O (stereo unspecified)	35	-20%	-3%	6%	8	6%
Oc1ccc2c(c1)[C@@]13CCCCC1[C@@H](C2)N(CC1CCC1)CC3 (stereo partly specified)	.	-2%	.	13%	.	.
CN1C(=O)C(=Cc2ccc(OCC(=O)Nc3ccccc3)cc2)C(=O)N(C)C1=O	-4	?	0%	.	-7	7.5µM*
Cc1ccc(N2C(=O)NC(=O)/C(=C/c3cnc(-c4ccccc4)nc3)C2=O)cc1C	-8	32µM*	16%	-6%	-12	4.2µM*
CC1=NCCc2c1[nH]c1cc(O)ccc21	-7	13%	.	?	-9	1.2µM*
CCOc1cccc(OCC)c2c(C)[n+](CC3CCCO3)c(C)c1-2 (stereo unspecified)	-5	-29%	20%	?	-9	-16%
COCCN1C(=O)NC(=O)/C(=C\c2ccc(F)cc2)C1=O	9	-18%	-10%	-2%	12	13µM*
Cc1cc(OCC(=O)NC2CCS(=O)(=O)C2)c2c3c(c(=O)oc2c1)CCC3 (stereo unspecified)	-1	-9%	7%	5%	-250*	1%
COc1cc(/C=C2/SC(=S)N(Cc3ccccc3)C2=O)ccc1OCC(=O)O	-1	89µM*	18%	.	-1	?
SMILES	KCNH2 3.1 block	VDR inhibitor	MBNL1 CUG block	CBFb-RUNX1 inh	hERG WT inh	PLK1 PBD inh
CC(=O)c1c(O)n(-c2cccc(Cl)c2)c(=O)[nH]c1=O (tested in a mixture with another compound)	13	0%	11%	0%	0	-2%
Cc1ccc2cc3c(ccc4ccccc43)c3c2c1CC3	.	-2%	.	13%	.	.
CCOP(=S)(OCC)Oc1cc(C)oc(=O)c1	13	79µM*	-12%	-2%	-19	30µM*
COc1ccc(C=C2C(=O)NC(=S)NC2=O)cc1OC	19	40µM*	.	.	-9	21µM*
COc1ccc(C[C@H]2NC[C@H](O)[C@@H]2OC(C)=O)cc1	.	35µM*	.	29%[21.7 µM]	.	.
C/C(O)=C1\C(=O)[C@@H]2[C@H]3c4c[nH]c5cccc(c45)C[C@H]3C(C)(C)N2C1=O	.	?	.	-21%	.	.
Cc1nn(C2CCOC(C)(C)C2)c2c1C(c1ccc(OC(C)C)cc1)SCC(=O)N2 (stereo unspecified)	8	79µM*	-8%	-9%	-8	-19%
Cn1c(O)c(/C=C2\C=Nc3ccccc32)c(=O)n(C)c1=O	14	-15%	2%	.	-9	-13%
O=[N+]([O-])c1ccc(-c2ccc(C=Nc3cccc4ccccc34)o2)cc1	-39	14%	?	-29%	2	-12%
CCOC(=O)Cn1cc(C(=O)c2ccccc2F)c2ccccc21	14	?	13%	10%	9	21µM*
S=C(c1ccc(Cl)cc1)N1CCOCC1	15	?	7%	7%	13	28µM*
c1ccc(NNc2ccccc2)cc1	.	.	.	14%[21.7 µM]	.	.
CCC1COC(Cn2cncn2)(c2ccc(Cl)cc2Cl)O1 (stereo unspecified)	.	-13%	.	2%	.	.
NNC(N)=S	.	.	.	4%[21.7 µM]	.	.
CCC(=O)OC1(c2ccccc2)CCN(C)CC1C (stereo unspecified)	-5	-24%	-10%	14%	-4	24µM*
O=C(CCN1CCN(CCO)CC1)N1c2ccccc2Sc2ccc(C(F)(F)F)cc21	-26	?	6%	.	-3	27µM*
CN1[C@@H]2CC[C@H]1CC(OC(c1ccc(F)cc1)c1ccc(F)cc1)C2 (stereo partly specified)	.	-17%	.	1%[21.7 µM]	.	.
Cc1cc(C)cc(N2C(=O)NC(=O)/C(=C\c3cccn3-c3ccc(Cl)cc3)C2=O)c1	-7	-1%	-6%	24%	-5	1.2µM*
Cc1cccc(-n2c(C)nc3ccc(Cl)cc3c2=O)c1	11	2%	7%	.	6	-3%
C=CCn1c(O)c(C(C)=NCCN2CCN(C(=S)NC)CC2)c(=O)[nH]c1=O	-10	-1%	-1%	8%	-99*	-20%
